# The supplement of paper PMC3334620
# Over roughly 33,000 sequences, “E-score (-0.5 to 0.5)” has its median near -0.053; the highest 2% begin near 0.37. Only a selection was taken, and the highest values are over-represented in it overall.
# Target: Hap1 (UniProt P0CE41)
# Test: PBM E-score (8-mer binding enrichment) (E-score (-0.5 to 0.5)); higher = stronger / more preferred TF binding
# Conditions: protein concentration: 200 nM; construct: GST-DNA-binding domain
# Procedure: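 Universal 'all 10-mer' protein binding microarrays (Agilent AMADID 015681) probed with GST-tagged S. cerevisiae TFs (full-length or DBD) made by in vitro transcription/translation (PURExpress), about 100-200 nM. Bound TF was detected with fluorescent anti-GST. Each ungapped 8-mer (which stands for itself and its reverse complement) is scored by the PBM enrichment score (E-score), a modified Wilcoxon-Mann-Whitney statistic from -0.5 to +0.5, computed with the Universal PBM Analysis Suite. Scale: above 0.35 generally sequence-specific binding.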
# UniProt P0CE41, sequence (P0CE41 whole entry): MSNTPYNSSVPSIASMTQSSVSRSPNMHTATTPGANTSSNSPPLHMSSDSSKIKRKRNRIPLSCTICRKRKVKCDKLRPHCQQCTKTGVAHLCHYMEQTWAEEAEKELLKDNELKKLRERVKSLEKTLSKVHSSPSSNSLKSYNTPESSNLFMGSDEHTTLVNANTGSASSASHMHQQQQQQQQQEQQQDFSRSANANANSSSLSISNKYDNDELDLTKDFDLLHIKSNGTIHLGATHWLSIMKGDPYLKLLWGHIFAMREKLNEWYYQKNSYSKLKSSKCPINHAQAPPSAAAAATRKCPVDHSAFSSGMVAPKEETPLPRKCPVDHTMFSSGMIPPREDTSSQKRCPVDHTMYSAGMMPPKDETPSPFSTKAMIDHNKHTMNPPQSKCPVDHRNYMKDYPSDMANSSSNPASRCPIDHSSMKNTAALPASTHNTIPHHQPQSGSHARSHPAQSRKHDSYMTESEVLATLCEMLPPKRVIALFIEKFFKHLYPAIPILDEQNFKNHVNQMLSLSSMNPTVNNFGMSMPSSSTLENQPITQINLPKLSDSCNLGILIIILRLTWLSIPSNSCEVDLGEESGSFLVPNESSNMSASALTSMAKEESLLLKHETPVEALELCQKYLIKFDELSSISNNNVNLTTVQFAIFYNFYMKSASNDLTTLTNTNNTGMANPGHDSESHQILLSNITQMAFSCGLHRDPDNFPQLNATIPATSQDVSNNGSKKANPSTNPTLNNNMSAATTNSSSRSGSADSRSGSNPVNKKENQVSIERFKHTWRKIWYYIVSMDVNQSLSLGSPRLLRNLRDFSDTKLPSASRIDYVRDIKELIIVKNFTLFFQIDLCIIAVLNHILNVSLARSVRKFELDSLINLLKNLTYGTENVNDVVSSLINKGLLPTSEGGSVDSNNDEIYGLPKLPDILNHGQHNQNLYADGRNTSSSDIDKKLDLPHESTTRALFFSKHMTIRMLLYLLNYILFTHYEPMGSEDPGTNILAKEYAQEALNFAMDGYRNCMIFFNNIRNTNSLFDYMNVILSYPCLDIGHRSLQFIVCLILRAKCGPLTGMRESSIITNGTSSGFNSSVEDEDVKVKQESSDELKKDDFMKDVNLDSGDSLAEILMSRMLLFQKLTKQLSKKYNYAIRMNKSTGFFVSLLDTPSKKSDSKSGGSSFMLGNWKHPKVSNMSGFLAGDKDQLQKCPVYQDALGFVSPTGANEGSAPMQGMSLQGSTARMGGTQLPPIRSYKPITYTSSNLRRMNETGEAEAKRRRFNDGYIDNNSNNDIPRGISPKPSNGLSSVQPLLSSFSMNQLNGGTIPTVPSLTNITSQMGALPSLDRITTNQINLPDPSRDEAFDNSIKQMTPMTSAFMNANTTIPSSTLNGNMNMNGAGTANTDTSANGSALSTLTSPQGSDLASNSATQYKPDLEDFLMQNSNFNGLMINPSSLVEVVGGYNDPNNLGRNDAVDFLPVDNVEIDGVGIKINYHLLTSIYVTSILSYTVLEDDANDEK
row,Sequence,PBM E-score
1,GATCCGTA,0.225
2,ACCGGACA,0.411
3,CGGTCTTA,0.404
4,ATATTTCA,-0.15
5,AAGCGGAG,-0.0297
6,GACTCGGC,0.186
7,AACCCCCA,-0.217
8,CGCCGTAA,0.283
9,AAAATTAT,0.122
10,CATTCGGA,0.321
11,ACGGCGAA,0.0956
12,ATCCGACA,0.305
13,ATTTTCGA,-0.0541
14,AGTTCTTA,0.0534
15,CGGACCTA,0.425
16,GAAACGGA,0.277
17,ATTTTCCG,0.413
18,CAGTCCAC,-0.272
19,CGCGGAGC,0.274
20,AGCGGACG,0.297
21,ACCTCCGT,0.286
22,CCTCGGGC,0.31

row,Sequence,PBM E-score
1,ATCCGGCC,0.412
2,GACCGACA,0.359
3,ACCGGAAT,0.36
4,GGATTTAC,0.415
5,TACCGGGA,0.387
6,GGGACTTA,0.0397
7,GCAGGCTA,-0.169
8,GTAGGGAC,-0.0187
9,ACTCGGAG,0.305
10,AGCGGTAA,0.247
11,TGTCGAAA,-0.229
12,AACGAAGG,-0.308
13,AACCTGTG,-0.315
14,CAGGCCGG,0.166
15,ACCCCCGG,0.368
16,TCCCGAGA,0.261
17,AAACCCGG,0.454
18,TCGGTAAA,0.249
19,ACGAGCGC,-0.00987
20,ATTATCGA,-0.0673
21,GGCAAGCC,-0.0221
22,AGTAGTAC,0.105

row,Sequence,PBM E-score
1,CGGCTCTC,0.0925
2,ATGTGGAC,-0.149
3,ACGGTAAG,0.067
4,CCCGGAAG,0.358
5,ACGATAGG,0.0214
6,ATCCTCTC,-0.186
7,CCCGGACG,0.388
8,CAACCTTC,-0.0289
9,GACCGAGC,0.375
10,AGCTCGGG,0.363
11,CCTATGCG,0.00275
12,CCGGACTA,0.404
13,AGAATTCT,0.108
14,CGGAGCGA,0.331
15,CTCGGATA,0.371
16,GCCGATAA,0.449
17,ACCCCCGT,0.126
18,AAAGGCAT,-0.125
19,AACCGGCG,0.382
20,CTTCTCCA,-0.301
21,ACGGAAAC,0.287
22,GGCAAATA,0.2

row,Sequence,PBM E-score
1,CGCCGTTA,0.291
2,ACTTCGGG,0.247
3,CCGTCTCC,0.126
4,ACGGATAT,0.43
5,ATCTCCGA,0.486
6,ATCGGCCA,0.253
7,AGTGCACT,-0.0451
8,GACGATAC,0.0839
9,CTCCCGGA,0.376
10,ACCGGCGC,0.267
11,CGCGATAC,0.17
12,CCGGATTA,0.383
13,AACTCCCA,-0.00143
14,GTCGATAA,-0.0382
15,CCCTACTC,-0.0316
16,AACGACCC,0.00262
17,AGTGGAAC,0.0266
18,CCGGAGTA,0.435
19,CTATTTCC,0.397
20,AGCCGGCT,0.25
